The values below come from the supplement of paper PMC13380429.

A number with no mark means an inactive call.

The subject of the assay is Vero E6 infected with SARS-CoV-2. In words: SARS-CoV-2 infection rate relative to infected DMSO; higher = more infection, active = 60 or less. As to conditions: 24 h.
Consider `N[C@@H](CSCCCO)C(=O)O` [fudosteine] (10 µM), for which the SARS-CoV-2 infection rate is 104%.

Turning to `O=C1NS(=O)(=O)c2ccccc21` [saccharin] (10 µM), the SARS-CoV-2 infection rate is 106%.

Turning to `O=C1C(CC[S+]([O-])c2ccccc2)C(=O)N(c2ccccc2)N1c1ccccc1` (stereo not given) [sulfinpyrazone] (10 µM), the SARS-CoV-2 infection rate was 108%.

Regarding `CN(CCOc1ccc(CC2SC(=O)NC2=O)cc1)c1ccccn1` (stereo not given) [rosiglitazone] (10 µM), the SARS-CoV-2 infection rate was 92.5%.

In the case of `CCn1c(=O)c(-c2cc[nH]n2)cc2c(C)nc(N)nc21` [voxtalisib] (0.833333 µM), the SARS-CoV-2 infection rate was 109%.

Turning to `Cc1cnc(C(=O)N[C@H]2CCCCC/C=C\[C@@H]3C[C@@]3(C(=O)NS(=O)(=O)C3CC3)NC(=O)[C@@H]3C[C@@H](Oc4nc5ccccc5c5ccccc45)CN3C2=O)cn1` [paritaprevir] (10 µM), the SARS-CoV-2 infection rate was 98%.

Turning to `O=C(c1ccccn1)c1cnn2c(-c3ccncc3)ccnc12` [ocinaplon] (10 µM), the SARS-CoV-2 infection rate was 117%.

On to `CCCCOc1ccc(-c2cncc(C(=O)NCc3cccnc3N3CCOCC3)c2)cc1Cl` (10 µM), for which the SARS-CoV-2 infection rate is 108%.

For `Nc1nccc2c1ncn2C1C=C(CO)C(O)C1O` (stereo not given) [3-deazaneplanocin-A] (10 µM), the SARS-CoV-2 infection rate was 112%.

For `C[C@@H](Nc1cc(F)cc(F)c1)c1cc(C(=O)N(C)C)cc2c(=O)cc(N3CCOCC3)oc12` (10 µM), the SARS-CoV-2 infection rate is 122%.

With `CCN(CC)CCNC(=O)COc1ccc(OC)cc1` [mefexamide] (10 µM), the SARS-CoV-2 infection rate was 113%.

As for `CN[C@@H](C)C(=O)N[C@H](C(=O)N1CCC[C@H]1C(=O)Nc1snnc1-c1ccccc1)C1CCCCC1` (10 µM), the SARS-CoV-2 infection rate is 110%.

Turning to `Cc1cc([C@@H](C)Nc2ccccc2C(=O)O)c2nc(N3CCOCC3)cc(=O)n2c1` (10 µM), the SARS-CoV-2 infection rate was 105%.

Turning to `O=c1[nH]c(=O)n([C@H]2C[C@H](O)[C@@H](CO)O2)cc1I` [idoxuridine] (10 µM), the SARS-CoV-2 infection rate was 108%.

For the molecule `CCC1(C2=NCCN2)Cc2ccccc2O1` (stereo not given) [efaroxan] (10 µM), the SARS-CoV-2 infection rate was 95%.

On to `NC(=S)N/N=C/c1ncccc1N` [triapine] (0.833333 µM), for which the SARS-CoV-2 infection rate was 106%.

`CCOc1cc(OCC)c(C(=O)CCC(=O)O)cc1OCC` [trepibutone] (10 µM): the SARS-CoV-2 infection rate was 106%.

`COc1ccc(C2CNC(=O)C2)cc1OC1CCCC1` (stereo not given) [rolipram] (10 µM): the SARS-CoV-2 infection rate was 100%.

Regarding `Brc1c(NC2=NCCN2)ccc2nccnc12` [brimonidine] (10 µM), the SARS-CoV-2 infection rate is 106%.

Take `CC[C@@H]([C@H](C)O)n1ncn(-c2ccc(N3CCN(c4ccc(OC[C@@H]5CO[C@@](Cn6cncn6)(c6ccc(F)cc6F)C5)cc4)CC3)cc2)c1=O` [posaconazole] (0.833333 µM): the SARS-CoV-2 infection rate is 102%.

Regarding `CCNC(=O)NS(=O)(=O)c1sc(CC(C)C)cc1-c1ccc(Cn2c(-c3ccccc3)nc(OC)c2C=O)cc1` (10 µM), the SARS-CoV-2 infection rate was 97%.

`CSc1nc(NC2CCCC2)c([N+](=O)[O-])c(NC2CCCC2)n1` (10 µM): the SARS-CoV-2 infection rate is 88%.

`CC(C)NCC(O)c1ccc([N+](=O)[O-])cc1` (stereo not given) [nifenalol] (10 µM): the SARS-CoV-2 infection rate was 118%.

With `O=C(/C=C/c1ccc(O)c(O)c1)O[C@@H]1C[C@](O)(C(=O)O)C[C@@H](O)[C@H]1O` [chlorogenic-acid] (10 µM), the SARS-CoV-2 infection rate is 112%.

For the molecule `C[C@H]1c2cccc(O)c2C(=O)C2=C(O)[C@]3(O)C(=O)C(C(N)=O)=C(O)[C@@H](N(C)C)[C@@H]3[C@@H](O)[C@@H]21` [doxycycline] (10 µM), the SARS-CoV-2 infection rate was 97%.

Take `COc1cc2c(Oc3ccc(NC(=O)C4(C(=O)Nc5ccc(F)cc5)CC4)cc3F)ccnc2cc1OCCCN1CCOCC1` [foretinib] (10 µM): the SARS-CoV-2 infection rate was 106%.

Turning to `COc1ccc(CC(=O)NC(/N=C(\NC#N)Nc2cccc3ncccc23)C(C)(C)C)cc1OC` (stereo not given) (10 µM), the SARS-CoV-2 infection rate was 97%.

As for `COc1ccccc1OCC(O)CNC(C)C` (stereo not given) [moprolol] (10 µM), the SARS-CoV-2 infection rate was 100%.

Take `CN1CCN(c2c(F)cc3c(=O)c(C(=O)O)cn4c3c2SCC4)CC1` [rufloxacin] (10 µM): the SARS-CoV-2 infection rate is 103%.

As for `COC(=O)[C@@H]1[C@H]2C[C@H]3c4[nH]c5ccccc5c4CCN3C[C@@H]2CC[C@@H]1O` [yohimbine] (10 µM), the SARS-CoV-2 infection rate was 109%.

With `COc1ccc(CNC(=O)Nc2ncc([N+](=O)[O-])s2)cc1` (10 µM), the SARS-CoV-2 infection rate was 106%.

On to `O=[N+]([O-])c1ncc[nH]1` [azomycin-(2-nitroimidazole)] (10 µM), for which the SARS-CoV-2 infection rate is 105%.

For `COc1ccc(/C=C/C(=O)/C=C(O)/C=C/c2ccc(OC)c(OC)c2)cc1OC` (10 µM), the SARS-CoV-2 infection rate is 80.5%.

Regarding `CC(=O)OC[C@H](N)C(=O)O` [O-acetyl-L-serine] (10 µM), the SARS-CoV-2 infection rate is 88%.

For `CN1C(=O)CCS(=O)(=O)C1c1ccc(Cl)cc1` (stereo not given) [chlormezanone] (10 µM), the SARS-CoV-2 infection rate was 117%.

For `C=C1C(=O)O[C@@H]2[C@H]3O[C@]3(C)CC/C=C(\C)CC[C@@H]12` [parthenolide-(alternate-stereo)] (0.833333 µM), the SARS-CoV-2 infection rate was 106%.

Consider `Cc1cc(N2CCN([C@@H]3CN[C@H](C(=O)N4CCSC4)C3)CC2)n(-c2ccccc2)n1` [teneligliptin] (10 µM), for which the SARS-CoV-2 infection rate is 112%.

Turning to `CC(C)C[C@@H](C(=O)N[C@H](C(=O)OC1CCCC1)c1ccccc1)[C@H](O)C(=O)NO` [tosedostat] (10 µM), the SARS-CoV-2 infection rate is 97%.

Take `CCOC(=O)c1ccc(N2NC(=O)/C(=C/c3ccc([N+](=O)[O-])o3)C2=O)cc1` (10 µM): the SARS-CoV-2 infection rate was 85%.

Consider `CCN(c1cc(-c2ccc(CN3CCOCC3)cc2)cc(C(=O)NCc2c(C)cc(C)[nH]c2=O)c1C)C1CCOCC1` [tazemetostat] (10 µM), for which the SARS-CoV-2 infection rate is 104%.
